Laboratory results from PubChem BioAssay (NCI).
Compounds without any hit were thinned out: in the full panel of roughly 83,000, 20% have a hit.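 Plates (96-well) were seeded with cells, treated with compound at one concentration, and incubated for 48 hours before percent growth was determined.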 A number with no mark means an inactive call. The source made the active and inactive calls. Rule for the calls: active = growth percent below 10; inactive = the rest.

What was measured:
Assay in all cases: NCI-60 one-dose screen, 48 h (100 = growth as untreated, 0 = no growth, -100 = all killed)
Settings in all cases: 10 µM unless noted
DU-145 prostate = system: DU-145 prostate
K-562 leukemia = system: K-562 leukemia
MALME-3M melanoma = system: MALME-3M melanoma
MDA-MB-231 breast = system: MDA-MB-231 breast
RXF 393 renal = system: RXF 393 renal
SF-268 CNS = system: SF-268 CNS
SF-295 CNS = system: SF-295 CNS
SF-539 CNS = system: SF-539 CNS
UACC-257 melanoma = system: UACC-257 melanoma
M14 melanoma = system: M14 melanoma
HCT-15 colon = system: HCT-15 colon
HT29 colon = system: HT29 colon
SNB-75 CNS = system: SNB-75 CNS
SNB-19 CNS = system: SNB-19 CNS
U251 CNS = system: U251 CNS
PC-3 prostate = system: PC-3 prostate
SK-MEL-5 melanoma = system: SK-MEL-5 melanoma
UACC-62 melanoma = system: UACC-62 melanoma
LOX IMVI melanoma = system: LOX IMVI melanoma
SK-MEL-28 melanoma = system: SK-MEL-28 melanoma

| Structure (SMILES) | growth (DU-145 prostate) | growth (K-562 leukemia) | growth (MALME-3M melanoma) | growth (MDA-MB-231 breast) | growth (RXF 393 renal) | growth (SF-268 CNS) | growth (SF-295 CNS) | growth (SF-539 CNS) | growth (UACC-257 melanoma) | growth (M14 melanoma) | growth (HCT-15 colon) | growth (HT29 colon) | growth (SNB-75 CNS) | growth (SNB-19 CNS) | growth (U251 CNS) | growth (PC-3 prostate) | growth (SK-MEL-5 melanoma) | growth (UACC-62 melanoma) | growth (LOX IMVI melanoma) | growth (SK-MEL-28 melanoma) |
| --- | --- | --- | --- | --- | --- | --- | --- | --- | --- | --- | --- | --- | --- | --- | --- | --- | --- | --- | --- | --- |
| CC1(C)OB(O)c2cc(-c3nc4ccc5[nH]ncc5c4c4c3CCCC4)ccc21 | 54.8% | 44.5% | 60.5% | 47.9% | 35.3% | 57.4% | 63.1% | 73.6% | 77.5% | 52% | 38.2% | 56.3% | 75% | 90.6% | 61.8% | 41.3% | -67.9% (active) | 37.7% | 42% | 87.4% |
| COc1ccc(-c2cc(-c3ccccc3)nc(N3CCN(CCNc4ccnc5cc(Cl)ccc45)CC3)n2)cc1 | -33.4% (active) | 0.988% (active) | -87.7% (active) | -82.4% (active) | -34.7% (active) | -15.1% (active) | 82.7% | -40% (active) | -84.5% (active) | -70.9% (active) | -82% (active) | -67.6% (active) | 83.6% | 72.7% | 0.46% (active) | 32.4% | -98.6% (active) | 62.2% | -95.1% (active) | -93.1% (active) |
| CC/C(Cc1ccccc1)=C(\c1ccc(OCCCN(C)C)cc1)c1ccc(OC(=O)NCc2ccccc2)cc1 | 73.9% | -31.7% (active) | 41.8% | 65.2% | 80% | 72.4% | 110% | 93% | 83.4% | 18.8% | 4.38% (active) | 7.12% (active) | 69.4% | 76.3% | 35.7% | 64.5% | 74.4% | 85% | 15.5% | 90% |
| Nc1nc2c(c3ncccc13)C(c1cccc(Cl)c1)Cc1ncccc1-2 (stereo not given) | 21.5% | 14% | 67.7% | 28.8% | 10.7% | 45.6% | 0.813% (active) | -19.9% (active) | 63.6% | 6.41% (active) | 22.2% | 2.28% (active) | 32.5% | 21.1% | 16% | 18.3% | 29.3% | 22.1% | 36.8% | 63.9% |
| Cc1ccc(S(=O)(=O)Oc2ccc3sc4cccc(NCCN(C)C)c4c(=O)c3c2)cc1 | -89.5% (active) | -64.6% (active) | -99.4% (active) | -96.7% (active) | -87.4% (active) | -82.1% (active) | -92.3% (active) | -95.3% (active) | -80.6% (active) | -84.9% (active) | -94.2% (active) | -60.6% (active) | -92.9% (active) | -60% (active) | -78.6% (active) | -86.4% (active) | -99% (active) | -98.2% (active) | -96.5% (active) | -92.4% (active) |
| C/C(Cc1ccc(Cl)cc1)=C(\c1ccc(OCCCN(C)C)cc1)c1ccc(OC(=O)Cc2ccccc2)cc1 | 106% | 91.8% | 111% | 108% | 109% | 97.6% | 100% | 105% | 103% | 109% | 103% | 78.8% | 92.8% | 105% | 112% | 96.5% | 102% | 105% | 99.2% | 103% |
| COc1ccc(/C=C(/C(=O)n2cnnn2)c2cc(OC)c(OC)c(OC)c2)cc1 | 25.1% | 15.3% | 62.5% | 36.7% | -4.36% (active) | 49% | -7.45% (active) | -7.92% (active) | 70.2% | -2.57% (active) | 15.5% | 8.2% (active) | 15.4% | 17.4% | 17.9% | 13.1% | 15.2% | 20.1% | 37% | 43.8% |
| N#C/C(=C\c1ccc([N+](=O)[O-])cc1)n1nnc2cc(F)c(F)cc21 | 14.6% | 5.08% (active) | 33.1% | 8.32% (active) | -64.7% (active) | 31% | 98.1% | -33.7% (active) | 77.4% | 28.4% | -7.69% (active) | 0.57% (active) | 46.3% | 69% | 43.5% | -16% (active) | 81.3% | -43.7% (active) | -97.6% (active) | 101% |
| S=c1nc2oc(-c3ccccc3)c(-c3ccccc3)c2c(/N=C\c2ccco2)[nH]1 | 100% | 89.3% | 99.3% | 98.5% | 99.3% | 90.2% | 94.3% | 95.8% | 105% | 103% | 85.6% | 98.3% | 74.2% | 95.2% | 91.4% | 85.8% | 94.6% | 90.9% | 92.9% | 109% |
| CCc1ccc(CCC(=O)Nc2ncc(Cc3ccccc3)s2)o1 | 26.7% | 11.8% | 65.2% | 52.5% | 2.15% (active) | 61.1% | 15.1% | -10.1% (active) | 58.9% | 10.5% | 20.2% | 9.07% (active) | 3.46% (active) | 52.9% | 27.2% | 26.7% | 42.8% | 23% | 42.4% | 56.4% |
| O=C1Nc2ccccc2/C1=C/c1cccn1C(=O)c1ccc(Cl)s1 | 66.8% | 36.8% | 104% | 50.9% | 81.1% | 39.4% | 88.8% | 62.4% | 79.5% | 82.2% | 17.8% | 80.5% | 63.6% | 28.4% | 22.3% | 33% | 69.8% | 94.9% | 79.2% | 113% |
| C=C1C(=O)O[C@H]2[C@H]1CC/C(COC(=O)/C=C/C(=O)OC/C1=C/CC[C@@]3(C)O[C@H]3[C@H]3OC(=O)C(=C)[C@@H]3CC1)=C\CC[C@@]1(C)O[C@@H]21 | 25.4% | 5.18% (active) | -27.3% (active) | -7.25% (active) | -11.3% (active) | 90.3% | 115% | 82.2% | 60.3% | 27.5% | 13.1% | 8.88% (active) | 95.2% | 90.5% | 76% | 61.1% | 83.1% | 55.1% | 3.81% (active) | 51.8% |
| COc1ccc(C(=O)/C=C/c2ccc(Cl)cc2)cc1S(=O)(=O)Nc1c(N)nc(SC)[nH]c1=O | 88.3% | 3.84% (active) | 90.1% | 68.2% | 92% | 45.3% | 90.1% | -5.49% (active) | 90.9% | 74.7% | 65.7% | 31.3% | 33.4% | 8.18% (active) | -4.2% (active) | 39.1% | 74.1% | 62.3% | 2.64% (active) | 97.4% |
| CSc1nn2c(-c3ccc4ccccc4c3)ccnc2c1C#N | 43% | 11.1% | 10.1% | 27.3% | 19% | 45.3% | 8.45% (active) | 26.3% | 63% | 5.19% (active) | 15.4% | 2.83% (active) | -7.71% (active) | 18.3% | 6.98% (active) | 45.8% | 10.1% | 18.8% | 21.7% | 38.9% |
| CO[C@H](C(=O)[C@@H](O)[C@@H](C)O)[C@@H]1Cc2cc3cc(O[C@H]4C[C@@H](O[C@H]5C[C@@H](O)[C@H](O)C(C)O5)[C@H](O)C(C)(O)O4)cc(O)c3c(O)c2C(=O)[C@H]1O[C@H]1C[C@@H](O[C@H]2C[C@@H](O[C@H]3C[C@@H](OC)[C@H](O)C(C)O3)[C@@H](O)C(C)O2)[C@H](O)C(C)O1 (stereo not given in full) | 17.5% | 29.9% | -11.4% (active) | 25.1% | -35.1% (active) | 34.8% | 14.4% | 9.92% (active) | -16% (active) | 34.2% | 92.8% | 11.3% | 24.5% | 24.4% | 6.61% (active) | 26.3% | -56.8% (active) | -39.5% (active) | 2.79% (active) | 3.39% (active) |
